These results are taken from PubChem BioAssay (EPA / NIEHS).

Molecules are shown by their SMILES. Inconclusive results are not listed. Activity calls are given as the source filed them. How the source made its calls, unless noted: active means hit-call score of the fitted dose curve at least 0.9, where 1 is the maximum; inactive means score below 0.9.

A short description of assay [1]: ATG_NFI_CIS: Attagene CIS-FACTORIAL HepG2 Assay for human Nuclear Factor I (NFI) (AID 2282989). The note with it: HepG2 cis-regulatory reporter, NFI response element transcription; actives raise or lower the signal. An outline of the steps:
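HepG2, transient MRTU, 24 h exposure; RNA→cDNA→PCR→FAM label→HpaI→CE fluorescence. Bidirectional fit, DMSO = baseline.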

In assay [2] the target is Myc proto-oncogene protein (Homo sapiens) (UniProt P01106). In words: ATG_Myc_CIS: Attagene CIS-FACTORIAL HepG2 Assay for human Myelocytomatosis (Myc) Proto-Oncogene Transcription Factor (AID 2282990). The note with it: HepG2, Attagene cis-reporter transcription factor activity; actives raise or lower the signal. An outline of the steps: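 Cells of the HepG2 human liver line bear multiple cis-driven reporter transcription units. Reporter mRNA after 24 h exposure is reverse-transcribed, amplified, labelled and resolved by capillary electrophoresis, with gain- or loss-of-signal fitting relative to DMSO.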
Sequence of Myc proto-oncogene protein (Homo sapiens) (P01106 whole entry, looked up): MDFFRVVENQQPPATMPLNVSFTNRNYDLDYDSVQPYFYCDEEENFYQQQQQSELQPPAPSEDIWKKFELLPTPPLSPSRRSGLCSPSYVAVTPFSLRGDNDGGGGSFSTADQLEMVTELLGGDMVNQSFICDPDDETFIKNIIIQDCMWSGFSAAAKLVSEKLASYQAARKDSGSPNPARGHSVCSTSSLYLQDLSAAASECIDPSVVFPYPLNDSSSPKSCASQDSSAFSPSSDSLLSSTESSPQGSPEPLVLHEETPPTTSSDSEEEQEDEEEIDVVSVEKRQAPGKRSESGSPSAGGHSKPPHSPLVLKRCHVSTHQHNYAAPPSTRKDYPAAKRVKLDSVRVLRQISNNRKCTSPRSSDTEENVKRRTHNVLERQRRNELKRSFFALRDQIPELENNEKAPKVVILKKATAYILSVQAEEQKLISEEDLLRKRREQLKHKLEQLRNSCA

A short description of assay [3]: ATG_NF_kB_CIS: Attagene CIS-FACTORIAL HepG2 Assay for human Nuclear Factor Kappa B (NF-kB) (AID 2282991). The note with it: HepG2 Attagene cis-factorial NF-kB reporter mRNA; actives raise or lower the signal. An outline of the steps:
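HepG2, transient multi-reporter transfection, cis promoter elements (endogenous TFs). 24 h exposure. Total RNA → RT → PCR → 6-FAM label → HpaI → CE. Gain/loss vs DMSO.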

The nature of assay [4]: ATG_NRF2_ARE_CIS: Attagene CIS-FACTORIAL HepG2 Assay for human Nuclear Factor Erythroid 2 Related Factor 2 (NFR2) response to Antioxidant Response Elements (ARE) (AID 2282992).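 On AC50: reporter mRNA level measured by RT-PCR and capillary electrophoresis fluorescence.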 The note with it: HepG2 Attagene ARE/NRF2 reporter, transcription factor activity; actives raise or lower the signal. An outline of the steps:
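Multiplexed reporter mRNA profiling in HepG2 after a 24 h chemical exposure. Curves fitted in both directions relative to DMSO negative control.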

Assay [5] can be described thus: ATG_Oct_MLP_CIS: Attagene CIS-FACTORIAL HepG2 Assay for human Octamer-Binding Transcription Factor (Oct) (AID 2282993). The note with it: HepG2 Attagene cis-factorial Oct reporter, mRNA; actives raise or lower the signal. An outline of the steps:
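Multiplexed cis-reporter assay in human liver HepG2 cells, 24 h incubation. Reporter RNA amplified and labelled, then resolved by capillary electrophoresis; DMSO serves as negative control and baseline.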

Assay [6] deals with Cellular tumor antigen p53 (Homo sapiens) (UniProt P04637). Briefly: ATG_p53_CIS: Attagene CIS-FACTORIAL HepG2 Assay for human p53 Transcription Factor (AID 2282994). As to conditions: HepG2 p53 cis-element reporter, Attagene mRNA; actives raise or lower the signal. An outline of the steps:
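Multiplexed reporter mRNA assay in human HepG2 liver cells; cis-regulated units report endogenous factor activity. Values come from bidirectional curve fitting against DMSO negative control after 24 h treatment.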

Assay [7] addresses human Peroxisome Proliferator-activated Receptor alpha (PPARa), PPARA (gene 5465) (UniProt Q07869). In words: ATG_PPARa_TRANS: Attagene TRANS-FACTORIAL HepG2 Assay for human Peroxisome Proliferator-activated Receptor alpha (PPARa) (AID 2283001; active means hit-call score of the fitted dose curve at least 0.9, where 1 is the maximum). An outline of the steps:
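Read-out is fluorescence of reporter cDNA fragments resolved by capillary electrophoresis after RT-PCR. Human HepG2 liver cells carried transfected PPARa-Gal4 chimera and GAL4-UAS reporter units, treated 24 h; activity scored as increase over DMSO.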

The target in assay [8] is human Peroxisome Proliferator-activated Receptor delta (PPARd), PPARD (gene 5467) (UniProt Q03181). In words: ATG_PPARd_TRANS: Attagene TRANS-FACTORIAL HepG2 Assay for human Peroxisome Proliferator-activated Receptor delta (PPARd) (AID 2283002; active means hit-call score of the fitted dose curve at least 0.9, where 1 is the maximum). An outline of the steps:
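Cell-based TRANS reporter: HepG2, transient MRTU transfection, 24 h exposure. Readout = reporter mRNA (RT-PCR/CE, 6-FAM). Gain-of-signal fit vs DMSO control.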

The target in assay [9] is Retinoic acid receptor alpha (Homo sapiens) (UniProt P10276). Briefly: ATG_RARa_TRANS: Attagene TRANS-FACTORIAL HepG2 Assay for human Retinoic Acid Receptor alpha (RARa) (AID 2283005; active means hit-call score of the fitted dose curve at least 0.9, where 1 is the maximum). An outline of the steps: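 Reporter transcripts, measured by RT-PCR with fluorescent labeling and capillary electrophoresis after 24 h dosing, reflect activity of an exogenous human RARa–GAL4 fusion in transiently transfected HepG2. Fitted for increase relative to DMSO.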
Sequence of Retinoic acid receptor alpha (Homo sapiens) (P10276 whole entry, looked up, the tested form may be a part): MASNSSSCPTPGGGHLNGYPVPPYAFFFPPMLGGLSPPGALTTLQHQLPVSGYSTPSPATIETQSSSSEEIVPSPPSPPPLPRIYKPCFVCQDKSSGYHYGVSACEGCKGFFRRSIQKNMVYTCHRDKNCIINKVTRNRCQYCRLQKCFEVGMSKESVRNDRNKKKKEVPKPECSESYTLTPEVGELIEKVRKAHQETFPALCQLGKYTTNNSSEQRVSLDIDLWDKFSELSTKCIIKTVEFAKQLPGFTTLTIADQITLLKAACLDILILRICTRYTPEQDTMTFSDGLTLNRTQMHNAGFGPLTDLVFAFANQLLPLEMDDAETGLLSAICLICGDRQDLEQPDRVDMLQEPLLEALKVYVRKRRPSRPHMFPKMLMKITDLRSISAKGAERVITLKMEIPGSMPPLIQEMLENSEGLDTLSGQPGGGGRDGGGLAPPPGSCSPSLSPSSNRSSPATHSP

The target of assay [10] is Peroxisome proliferator-activated receptor gamma (Homo sapiens) (UniProt P37231). Briefly: ATG_PPARg_TRANS: Attagene TRANS-FACTORIAL HepG2 Assay for human Peroxisome Proliferator-activated Receptor-gamma (PPARg) (AID 2283007; active means hit-call score of the fitted dose curve at least 0.9, where 1 is the maximum). An outline of the steps: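 Multiplexed reporter transcription units in HepG2, 24 h dosing, reporter transcripts quantified by fluorescent RT-PCR and capillary electrophoresis. Increase over DMSO scored.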
Sequence of Peroxisome proliferator-activated receptor gamma (Homo sapiens) (P37231 whole entry, looked up): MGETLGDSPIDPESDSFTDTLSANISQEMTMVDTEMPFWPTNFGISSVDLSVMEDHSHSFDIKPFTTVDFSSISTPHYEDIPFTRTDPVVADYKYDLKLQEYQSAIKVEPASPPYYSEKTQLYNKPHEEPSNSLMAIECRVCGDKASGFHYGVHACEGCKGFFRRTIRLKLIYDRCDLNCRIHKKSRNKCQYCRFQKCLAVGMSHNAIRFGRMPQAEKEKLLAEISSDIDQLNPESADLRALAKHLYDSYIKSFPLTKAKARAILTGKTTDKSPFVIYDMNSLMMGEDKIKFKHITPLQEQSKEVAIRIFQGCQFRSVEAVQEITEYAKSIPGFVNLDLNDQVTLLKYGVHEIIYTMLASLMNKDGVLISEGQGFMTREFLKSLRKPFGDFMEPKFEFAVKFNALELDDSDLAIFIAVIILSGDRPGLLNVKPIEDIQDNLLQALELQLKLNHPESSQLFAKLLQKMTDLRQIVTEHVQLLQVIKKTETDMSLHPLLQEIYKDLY

In assay [11] the target is human Retinoic Acid Receptor gamma (RARg), RARG (gene 5916) (UniProt P13631). In words: ATG_RARg_TRANS: Attagene TRANS-FACTORIAL HepG2 Assay for human Retinoic Acid Receptor gamma (RARg) (AID 2283009; active means hit-call score of the fitted dose curve at least 0.9, where 1 is the maximum). An outline of the steps: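 Transient transfection of HepG2 with multi-reporter constructs, then 24 h chemical treatment. Total RNA isolated, reverse-transcribed, PCR-amplified, fluorescently labelled and resolved by capillary electrophoresis; activity scored as mRNA induction versus DMSO.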
Sequence of human Retinoic Acid Receptor gamma (RARg), RARG (gene 5916) (P13631 whole entry, looked up): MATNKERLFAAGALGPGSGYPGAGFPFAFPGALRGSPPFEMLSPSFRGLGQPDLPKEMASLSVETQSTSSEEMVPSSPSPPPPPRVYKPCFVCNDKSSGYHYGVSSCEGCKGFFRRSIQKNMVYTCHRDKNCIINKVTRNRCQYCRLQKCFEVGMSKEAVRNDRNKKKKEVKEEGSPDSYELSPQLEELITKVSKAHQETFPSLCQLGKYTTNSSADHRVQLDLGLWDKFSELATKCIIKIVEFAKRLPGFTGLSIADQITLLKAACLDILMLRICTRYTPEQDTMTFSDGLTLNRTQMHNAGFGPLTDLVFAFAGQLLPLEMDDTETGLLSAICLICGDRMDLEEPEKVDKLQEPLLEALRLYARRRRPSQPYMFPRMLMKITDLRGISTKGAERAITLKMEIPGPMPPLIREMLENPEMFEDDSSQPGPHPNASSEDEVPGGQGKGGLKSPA

The target in assay [12] is human RAR-related Orphan Receptor beta (RORb), RORB (gene 6096) (UniProt Q92753). In words: ATG_RORb_TRANS: Attagene TRANS-FACTORIAL HepG2 Assay for human RAR-related Orphan Receptor beta (RORb) (AID 2283010; active means hit-call score of the fitted dose curve at least 0.9, where 1 is the maximum). An outline of the steps: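 Readout is reporter-gene mRNA induction, detected as fluorescence after RT-PCR and capillary electrophoresis, fitted for gain of signal against DMSO controls. Transiently transfected HepG2 liver cells carrying GAL4-UAS reporter constructs were treated for 24 hours.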
Sequence of human RAR-related Orphan Receptor beta (RORb), RORB (gene 6096) (Q92753 whole entry, looked up, the tested form may be a part): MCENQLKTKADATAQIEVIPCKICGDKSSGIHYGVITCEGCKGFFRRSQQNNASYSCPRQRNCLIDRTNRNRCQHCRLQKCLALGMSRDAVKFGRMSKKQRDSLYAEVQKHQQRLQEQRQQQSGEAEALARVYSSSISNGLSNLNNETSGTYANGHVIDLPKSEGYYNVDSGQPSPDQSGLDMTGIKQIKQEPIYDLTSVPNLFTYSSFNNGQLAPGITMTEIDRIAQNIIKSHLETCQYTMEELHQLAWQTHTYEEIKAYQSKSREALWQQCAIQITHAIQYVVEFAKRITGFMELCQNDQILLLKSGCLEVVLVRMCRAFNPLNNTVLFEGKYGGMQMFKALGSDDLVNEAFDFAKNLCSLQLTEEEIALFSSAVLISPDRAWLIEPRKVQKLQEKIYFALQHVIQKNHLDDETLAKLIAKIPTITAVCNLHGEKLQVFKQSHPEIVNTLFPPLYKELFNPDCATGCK

Assay [13] in a line: BSK_3C_TissueFactor: BioMAP Diversity Plus: 3C Assay for Tissue Factor Biomarker Activity (AID 2282997). The note with it: BioMAP 3C HUVEC, tissue factor biomarker readout; actives raise or lower the signal. An outline of the steps:
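Endothelial monolayers (human umbilical vein, primary) are dosed, incubated 24 h, and assayed for Tissue Factor by ELISA; DMSO serves as negative control for bidirectional fitting.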

Assay [14] is described as follows: BSK_3C_uPAR: BioMAP Diversity Plus: 3C Assay for Urokinase-type plasminogen activator receptor (uPAR) Biomarker Activity (AID 2282998). The note with it: BioMAP 3C HUVEC, uPAR biomarker ELISA; actives raise or lower the signal. An outline of the steps: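 Dose primary human umbilical vein endothelial cells, incubate 24 h, measure cell-surface uPAR by ELISA, then fit the signal in both directions against the DMSO negative control.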

A short description of assay [15]: BSK_3C_VCAM1: BioMAP Diversity Plus: 3C Assay for Vascular cell adhesion molecule 1 (VCAM1) Biomarker Activity (AID 2282999). As to conditions: BioMAP 3C HUVEC, VCAM1 ELISA, cytokine-stimulated; actives raise or lower the signal. An outline of the steps: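 Endothelial cells from human umbilical vein are treated with test chemical. At 24 h, VCAM-1 is measured by ELISA, and responses in either direction are fitted relative to DMSO.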

Assay [16] is described as follows: BSK_4H_Eotaxin3: BioMAP Diversity Plus: 4H Assay for Eotaxin 3 Biomarker Activity (AID 2283000).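 On outcome: CCL26 protein level quantified by ELISA in parallel with SRB cytotoxicity check.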 The note with it: primary human endothelial cells (HUVEC); actives raise or lower the signal. An outline of the steps:
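ELISA quantitation of CCL26 (Eotaxin-3) protein from chemically dosed human vascular endothelial cells at 24 h; increases and decreases both scored relative to DMSO-treated baseline.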

Read-out in assay [17]: Intercellular Adhesion Molecule 1 (ICAM1), ICAM1 (gene 3383)
Briefly: BSK_3C_ICAM1: BioMAP Diversity Plus: 3C Assay for Intercellular Adhesion Molecule 1 (ICAM1) Biomarker Activity (AID 2283003). As to conditions: primary human endothelial cells (HUVEC); actives raise or lower the signal. An outline of the steps:
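ICAM-1 levels measured by ELISA after HUVEC cultures in the 3C system had been dosed for 24 h. Gain or loss of signal relative to DMSO was fitted in both directions.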

The target in assay [18] is human Retinoic Acid Receptor beta (RARb), RARB (gene 5915) (UniProt P10826). In words: ATG_RARb_TRANS: Attagene TRANS-FACTORIAL HepG2 Assay for human Retinoic Acid Receptor beta (AID 2283004; active means hit-call score of the fitted dose curve at least 0.9, where 1 is the maximum). An outline of the steps:
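Fluorescent capillary-electrophoresis detection of GAL4-UAS reporter mRNA defines the endpoint, with induction over DMSO-treated wells scored as activity. Transiently transfected human hepatoma HepG2 cells expressing exogenous NR–Gal4 proteins are exposed to test chemicals for 24 h.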

Assay [19] can be described thus: BSK_3C_Proliferation: Cell Proliferation Assessment in the BioMAP Diversity Plus: 3C Assay (AID 2283006).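 On AC50: potency may reflect either rise or fall in cell number versus DMSO.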 The note with it: primary human endothelial cells (HUVEC). An outline of the steps:
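Read-out is total protein by SRB absorbance at 560 nm, taken as a proxy for relative cell number. Primary human umbilical vein endothelium cultured below confluence was dosed for 48 h, TCA-fixed and SRB-stained; curves were fitted bidirectionally versus DMSO.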

For assay [20], the target named is Nuclear receptor subfamily 1 group I member 2 (Homo sapiens) (UniProt O75469). In words: ATG_PXR_TRANS: Attagene TRANS-FACTORIAL HepG2 Assay for human Pregnane X Receptor (PXR) (AID 2283008; active means hit-call score of the fitted dose curve at least 0.9, where 1 is the maximum). An outline of the steps:
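Measures mRNA induction of a GAL4-UAS-driven reporter in human HepG2 cells transiently expressing PXR fused to Gal4, following 24 h treatment. DMSO served as negative control and baseline.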

Sequence of Cellular tumor antigen p53 (Homo sapiens) (P04637 whole entry, looked up): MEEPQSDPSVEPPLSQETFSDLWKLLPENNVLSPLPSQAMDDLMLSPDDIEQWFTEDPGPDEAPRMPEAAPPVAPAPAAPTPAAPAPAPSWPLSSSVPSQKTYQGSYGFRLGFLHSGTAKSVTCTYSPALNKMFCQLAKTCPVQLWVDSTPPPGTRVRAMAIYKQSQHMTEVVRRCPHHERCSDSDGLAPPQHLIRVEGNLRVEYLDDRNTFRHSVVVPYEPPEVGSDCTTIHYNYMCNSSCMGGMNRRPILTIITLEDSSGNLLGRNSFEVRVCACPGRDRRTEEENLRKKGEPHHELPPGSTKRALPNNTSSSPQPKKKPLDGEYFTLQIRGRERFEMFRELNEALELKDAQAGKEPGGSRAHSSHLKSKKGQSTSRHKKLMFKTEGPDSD
Sequence of Nuclear receptor subfamily 1 group I member 2 (Homo sapiens) (O75469 whole entry, looked up, the tested form may be a part): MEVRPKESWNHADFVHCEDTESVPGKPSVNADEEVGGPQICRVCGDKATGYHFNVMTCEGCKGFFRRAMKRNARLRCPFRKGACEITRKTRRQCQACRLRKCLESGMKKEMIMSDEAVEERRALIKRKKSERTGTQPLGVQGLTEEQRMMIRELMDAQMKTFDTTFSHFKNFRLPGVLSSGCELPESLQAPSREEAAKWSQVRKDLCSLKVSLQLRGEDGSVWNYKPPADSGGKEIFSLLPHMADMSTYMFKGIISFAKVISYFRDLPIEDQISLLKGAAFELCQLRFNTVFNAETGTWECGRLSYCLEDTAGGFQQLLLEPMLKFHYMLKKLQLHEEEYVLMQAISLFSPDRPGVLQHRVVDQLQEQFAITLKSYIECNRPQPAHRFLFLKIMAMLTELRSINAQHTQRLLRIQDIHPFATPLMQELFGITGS
Sequence of human Retinoic Acid Receptor beta (RARb), RARB (gene 5915) (P10826 whole entry, looked up, the tested form may be a part): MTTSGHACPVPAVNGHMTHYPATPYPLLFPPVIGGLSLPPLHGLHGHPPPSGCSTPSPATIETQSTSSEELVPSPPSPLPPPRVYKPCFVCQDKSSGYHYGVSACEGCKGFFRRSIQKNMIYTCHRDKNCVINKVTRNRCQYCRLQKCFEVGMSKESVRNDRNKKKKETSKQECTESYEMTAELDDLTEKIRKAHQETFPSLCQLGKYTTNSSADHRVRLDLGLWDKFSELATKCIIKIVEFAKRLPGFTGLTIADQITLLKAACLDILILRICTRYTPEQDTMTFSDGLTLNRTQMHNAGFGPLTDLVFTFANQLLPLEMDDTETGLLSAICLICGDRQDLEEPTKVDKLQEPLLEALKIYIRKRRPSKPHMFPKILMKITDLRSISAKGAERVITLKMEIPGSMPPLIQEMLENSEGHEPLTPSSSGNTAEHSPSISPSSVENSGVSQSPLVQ
Sequence of human Peroxisome Proliferator-activated Receptor delta (PPARd), PPARD (gene 5467) (Q03181 whole entry, looked up): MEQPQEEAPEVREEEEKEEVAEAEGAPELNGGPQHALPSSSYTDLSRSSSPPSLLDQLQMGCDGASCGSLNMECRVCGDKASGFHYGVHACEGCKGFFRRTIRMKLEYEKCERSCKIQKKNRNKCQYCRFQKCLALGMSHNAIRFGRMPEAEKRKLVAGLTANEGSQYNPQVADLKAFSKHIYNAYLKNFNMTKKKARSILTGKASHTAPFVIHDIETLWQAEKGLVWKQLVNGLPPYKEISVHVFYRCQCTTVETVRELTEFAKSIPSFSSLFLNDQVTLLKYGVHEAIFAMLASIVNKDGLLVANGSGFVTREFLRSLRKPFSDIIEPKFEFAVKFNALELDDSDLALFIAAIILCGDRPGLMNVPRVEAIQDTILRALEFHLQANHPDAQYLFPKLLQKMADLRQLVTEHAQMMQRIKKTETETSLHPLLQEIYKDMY
Sequence of human Peroxisome Proliferator-activated Receptor alpha (PPARa), PPARA (gene 5465) (Q07869 whole entry, looked up, the tested form may be a part): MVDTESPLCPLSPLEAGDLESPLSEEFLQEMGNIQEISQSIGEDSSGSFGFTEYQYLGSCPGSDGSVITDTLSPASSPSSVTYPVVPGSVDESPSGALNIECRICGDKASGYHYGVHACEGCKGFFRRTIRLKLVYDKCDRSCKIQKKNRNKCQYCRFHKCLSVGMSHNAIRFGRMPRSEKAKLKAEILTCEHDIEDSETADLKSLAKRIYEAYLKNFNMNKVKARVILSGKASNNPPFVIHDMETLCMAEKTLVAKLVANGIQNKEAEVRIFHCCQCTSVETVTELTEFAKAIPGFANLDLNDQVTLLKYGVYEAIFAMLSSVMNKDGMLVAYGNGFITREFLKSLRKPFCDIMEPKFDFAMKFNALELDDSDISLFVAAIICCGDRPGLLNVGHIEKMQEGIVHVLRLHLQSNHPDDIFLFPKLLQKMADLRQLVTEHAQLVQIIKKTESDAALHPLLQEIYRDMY

As for `CCCCCCCCCCCCCCCCCC#N`, the compound was classed as inactive in assay [1], in assay [2], in [3], in assay [4], in assay [5] and in assay [6]. Further, the outcome in assay [7], in assay [8], in assay [9], in assay [10], in [11] and in assay [12] was inactive.

Turning to `CCO[Si](CCCN=C=O)(OCC)OCC`, the compound was called inactive in [1], in assay [2], in assay [3], in [4], in assay [5] and in assay [6]. For the same compound, the result in assay [13], in assay [14], in [15], in [16], in assay [7] and in [8] was inactive. The outcome in assay [17], in assay [18], in [19], in [10], in [20] and in assay [11] was inactive.

`CCC(CC)C(=O)O`: the result in [1], in assay [2], in [3], in [4], in assay [5] and in [6] was inactive. In addition, the call in assay [7], in assay [8], in assay [18] and in [12] was inactive.

Take `O=c1[nH]c(=O)c2[nH]c(=O)[nH]c2[nH]1`: the result in [1], in assay [2], in assay [3], in assay [4], in assay [5] and in [6] was inactive. In addition, the outcome in assay [7], in assay [8], in assay [18] and in [12] was inactive.

Consider `NC(=O)C1CO1` (configuration not stated), for which the compound was classed as inactive in assay [1], in assay [2], in assay [3], in assay [4], in assay [5] and in assay [6]. In addition, the outcome in [7], in assay [8], in assay [18] and in assay [9] was inactive.

One may read the AC50 as the midpoint of the concentration-response curve, whichever way the signal moves. For `CCCCC(CC)COC(=O)c1ccccc1O` (configuration not stated), the compound was called inactive in assay [1], in assay [2], in assay [3], in assay [4], in assay [5] and in assay [6]. In addition, the result in assay [15], in assay [8], in [17], in assay [18], in [9] and in assay [10] was inactive. Besides, the compound was called inactive in assay [20] and in assay [12]. For the same compound, the AC50 was 1.8 µM (active) in assay [13], 17.9 µM (active) in [14], 15.2 µM (active) in assay [16] and 17.3 µM (active) in assay [19].

Regarding `C=CC(C)(CCC=C(C)C)OC(=O)C(C)C` (configuration not stated), the compound was classed as inactive in [1], in assay [2], in assay [3], in [5], in assay [6] and in assay [7]. Moreover, the outcome in assay [8], in assay [18], in [10] and in assay [11] was inactive. For the same compound, the concentration at half-maximal activity (AC50) is 100 µM (active) in [4] and 27.4 µM (active) in assay [20].

`O=C(C=Cc1ccccc1)OCc1ccccc1`: the compound was called inactive in assay [1], in assay [2], in assay [3], in assay [5], in [6] and in assay [7]. Moreover, the outcome in assay [8], in assay [20] and in assay [12] was inactive. The AC50 in [4] is 34.4 µM (active); in assay [10], 0.162 µM (active).

`CCCCCC/C=C\CCCCCCCC(=O)O`: the outcome in [1], in assay [2], in [3], in assay [5], in [6] and in [7] was inactive. Moreover, the compound was called inactive in [8], in assay [9], in [10] and in assay [12]. In addition, the AC50 in [4] is 26.5 µM (active).
